# Screening data from PubChem.
# BioA inh: M. tuberculosis BioA enzyme inhibitors, primary screen, biochemical, plate reader, single point, HTS; 360,000 compounds, 0.096% hits; inhibition, % at 9.99 µM; purified M. tuberculosis BioA enzyme; 7,8-diaminopelargonic acid synthase BioA (Mycobacterium tuberculosis); in the data active = inhibition above about 40%
# Mtb bLac sens: beta-lactam sensitization of Mtb H37Rv, H37Rv | 330,000 compounds, 0.27% hits | M. tuberculosis H37Rv growth with meropenem, percent inhibition | AID 434955, 2010 | inhibition, % at 25 µM; call rule not given here;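 note: growth measured after seven days incubation then overnight dye step; 0% = bacteria only wells and 100% = bacteria with antibiotic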
# Y pestis TopoI: Yersinia pestis topoisomerase I inhibitors, primary screen, biochemical, cleavage product accumulation, plate reader, single point | AID 504884, 2011 | 360,000 compounds, 0.064% hits | activity, % at 10 µM | Y. pestis Topo-I cleavage product accumulation | DNA topoisomerase I (Yersinia pestis CO92); in the data active = activity above about 50%, passing the limit was not always enough
# RecA intein inh: Mtb RecA intein splicing inhibitors, primary screen, biochemical, fluorescence, HTS. cell-free RecA intein splicing. inhibition, % (no concentration beside the values). 290,000 compounds, 0.75% hits. AID 2221, 2009; in the data active = inhibition above about 30%;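 note: 0% = vehicle wells and 100% = reference inhibitor control wells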
# Target sequence (P9WHJ3 whole entry, looked up): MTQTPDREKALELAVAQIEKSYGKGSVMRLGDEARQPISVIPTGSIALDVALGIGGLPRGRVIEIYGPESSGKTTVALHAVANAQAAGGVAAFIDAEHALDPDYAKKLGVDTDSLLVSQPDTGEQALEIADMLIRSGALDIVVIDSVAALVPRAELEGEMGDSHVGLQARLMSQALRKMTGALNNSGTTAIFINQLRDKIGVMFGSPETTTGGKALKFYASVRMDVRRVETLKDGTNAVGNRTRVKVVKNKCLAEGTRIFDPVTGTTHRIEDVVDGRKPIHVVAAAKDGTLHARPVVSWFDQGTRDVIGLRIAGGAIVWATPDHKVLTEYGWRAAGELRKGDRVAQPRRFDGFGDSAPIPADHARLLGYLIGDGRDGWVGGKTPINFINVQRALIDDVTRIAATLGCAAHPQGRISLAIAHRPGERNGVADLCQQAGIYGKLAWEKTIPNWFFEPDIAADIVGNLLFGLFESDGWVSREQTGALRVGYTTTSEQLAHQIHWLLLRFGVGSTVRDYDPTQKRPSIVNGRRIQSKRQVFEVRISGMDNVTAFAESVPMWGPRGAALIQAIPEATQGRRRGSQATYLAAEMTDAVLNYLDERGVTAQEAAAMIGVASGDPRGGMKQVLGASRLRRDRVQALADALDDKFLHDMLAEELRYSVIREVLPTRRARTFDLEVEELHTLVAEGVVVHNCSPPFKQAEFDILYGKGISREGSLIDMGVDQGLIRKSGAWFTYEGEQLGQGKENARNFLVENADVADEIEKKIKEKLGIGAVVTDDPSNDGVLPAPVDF
# CCHF vOTU inh-1: CCHFV vOTU protease inhibitors, primary screen, biochemical, Pep-AMC substrate, fluorescence; Crimean-Congo hemorrhagic fever virus L polyprotein viral ovarian tumor (vOTU) protease …; inhibition, % at 11.5 µM; 370,000 compounds, 0.55% hits; note: 0% = vehicle wells with enzyme and 100% = no enzyme wells
# BJeLR viability: MLPCN primary cell-based screen for lethality selective to Ras in HRASV12 cells; BJeLR (HRASV12) viability, CellTiter-Glo ATP luminescence, 48 h; inhibition, % (test concentration not listed); 300,000 compounds, 0.17% hits; AID 1554, 2009; in the data active = inhibition above about 50%
# CCHF vOTU inh-2: CCHFV vOTU protease inhibitors, confirmation, biochemical, Pep-AMC substrate, fluorescence; shares compounds with CCHF vOTU inh-1; Recombinant CCHFV vOTU; inhibition, % at 11.5 µM; 1,900 compounds, 17% hits
# * marks the source's active call; other numbers are inactive results; u = inconclusive; x = not tested or not shown. Sampled rows, rich in hits. Any-hit rate of the full collection: about 1.1%. Cut-off read from the data, not from the text of the source, unless noted: active = inhibition above about 30%; inactive = the rest.
SMILES,BioA inh,Mtb bLac sens,Y pestis TopoI,RecA intein inh,CCHF vOTU inh-1,BJeLR viability,CCHF vOTU inh-2
C[C@@H]1CN([C@H](C)CO)C(=O)Cc2cc(NC(=O)CCCCCC(=O)Nc3ccccc3N)ccc2O[C@H]1CN(C)CC1CCCCC1,-1,x,x,x,x,x,x
O=C(Cn1cnc2c(OCc3ccccc3)ncnc21)NCCCN1CCCC1=O,0,5,6,x,30*,x,3
Cc1cccc(Nc2nc(N)c([N+](=O)[O-])c(N3CCN(C)CC3)n2)c1,-3,5,-6,3,2,-5,x
Nc1ccc(N=Nc2ccc(O)cc2)c(N)n1,x,x,-13,x,38*,x,7
CC(C)(C)c1ccc(C(=O)OCc2c(-c3ccccc3)ncc3ccccc23)cc1,1,-10,-1,x,30*,x,-13
Nn1cnnc1N/N=C/c1ccc(F)cc1,0,53,0,0,92*,11,-18
N#CC1=C(N)Oc2n[nH]c(-c3cccnc3)c2C1c1ccc([N+](=O)[O-])o1 (stereo unspecified),0,100,-1,29,-5,-18,x
C[C@H](NC(=O)C[C@@H]1CC[C@@H](NC(=O)C2CCC2)[C@@H](CO)O1)c1ccccc1,-2,x,x,x,x,x,x
CCCCCCCCN1C(=O)[C@H](CC(=O)N2CCN(C(=O)c3ccco3)CC2)C[C@@]2(C(=O)OC)CCCCC=C12,x,x,x,x,30*,x,-2
CC(=O)Nc1ccc(S(=O)(=O)NC2=C(N3CCN(Cc4ccccc4)CC3)C(=O)c3ccccc3C2=O)cc1,4,1,20,5,28,-3,x
CN(C)c1cc(Cl)c2nonc2c1N,7,-11,-8,6,71*,5,3
COc1cc(N)c2ncccc2c1Br,-1,x,-7,x,105*,x,25
CC1(Cc2ccc(C(F)(F)F)o2)C(=O)Nc2cc(-c3ccc(F)cc3F)ccc21 (stereo unspecified),-1,x,7,x,39*,x,-1
c1cc2c3c(cccc3c1)NC1(CCCCC1)N2,-3,2,-35,22,30*,-2,17
COc1ccc(-n2c(NC(=O)c3ccc(Br)o3)c(C#N)c3nc4ccccc4nc32)cc1,x,x,x,0,x,0,x
Cc1ccc(S(=O)(=O)N(C)C[C@H]2Oc3ccc(NC(=O)CCN4CCOCC4)cc3CC(=O)N([C@@H](C)CO)C[C@@H]2C)cc1,-5,x,x,x,x,x,x
O=C(C[C@@H]1CC[C@H]2[C@@H](COC[C@H](O)CN2Cc2ccc(F)cc2)O1)NCc1ccccc1Cl,6,x,x,x,x,x,x
Cc1cc(C)cc(NC(=O)CN(C)CC(=O)N(CC(C)C)c2c(N)n(CC(C)C)c(=O)[nH]c2=O)c1,-2,-5,-2,x,35*,x,-27
O=C1OC(Nc2cc(Br)cc3cccnc23)c2ccccc21 (stereo unspecified),0,3,-1,-7,111*,4,100*
CC(C)(C)c1ccc(S(=O)(=O)Nc2ccc(C(O)(C(F)(F)F)C(F)(F)F)cc2)cc1,1,x,-8,x,49*,x,10
O=C(COC(=O)c1ccc([N+](=O)[O-])s1)Nc1ccccc1,-1,89,-3,-7,61*,10,75*
OCC1OC(C(N=Nc2ccccc2)=NNc2ccccc2)C(O)C1O (stereo unspecified),x,x,x,x,31*,x,-16
CCOC(=O)c1ccc(N2C(=O)c3n[nH]c(-c4ccco4)c3C2c2cccc([N+](=O)[O-])c2)cc1 (stereo unspecified),0,100,-1,25,36*,-1,-1
CNc1ccc2oc(C[C@H]3O[C@@]4(CC[C@H]3C)O[C@H]([C@H](C)C(=O)c3ccc[nH]3)[C@H](C)C[C@H]4C)nc2c1C(=O)O,-2,97,-7,-39,54*,31,-36
Nc1cc(S(=O)(=O)O)cc2ccc(S(=O)(=O)O)cc12,0,x,-4,x,44*,x,-97
SMILES,BioA inh,Mtb bLac sens,Y pestis TopoI,RecA intein inh,CCHF vOTU inh-1,BJeLR viability,CCHF vOTU inh-2
OC(c1ccccc1)(c1ccccc1)C1CCN(CCCOc2ccc(OC(F)(F)F)cc2)CC1,x,x,x,x,31*,x,-1
CCN1/C(=C/C=C/c2oc3ccc(-c4ccccc4)cc3[n+]2CC)Oc2ccc(-c3ccccc3)cc21,-201,95,12,-8,37*,80*,18
CN(C)c1ccc(C=c2c3ccccc3n3c2c2ccccc2[n+]3C)cc1,x,x,-56,x,0,x,x
c1cc2c3c(cccc3c1)NC1(CCCCCC1)N2,x,100,-5,26,5,1,x
Cc1cc2c(=Cc3ccc(N(C)C)cc3)c3ccccc3n2[n+]1C,x,x,-35,x,34*,x,9
CC(C)CNC(=O)C1(C)CCCCCN1Cc1ccccc1-c1ccccc1 (stereo unspecified),-1,x,u,x,35*,x,9
COc1cc([N+](=O)[O-])ccc1NC(=S)Nc1cccc(C(=O)O)c1,-2,1,-3,-3,31*,-4,-13
N#C[C@H]1[C@@H](c2ccc(C#Cc3ccccc3F)cc2)[C@@H](CO)N1C(=O)C1CCOCC1,4,x,x,x,x,x,x
C[C@H]1CN([C@@H](C)CO)C(=O)c2cccc(NC(=O)C3CC3)c2O[C@H]1CN(C)C(=O)Nc1ccc(C(F)(F)F)cc1,3,x,x,x,x,x,x
CC(C)c1[nH]nc2c1C(C(C)C)C(C#N)=C(N)O2 (stereo unspecified),-2,0,10,6,-16,1,x
C[C@H]1CN([C@@H](C)CO)C(=O)c2cc(C3=CCCC3)cnc2O[C@H]1CN(C)C(=O)c1ccccc1,-2,x,x,x,x,x,x
CCCN(C)C[C@@H]1OCCCC[C@@H](C)Oc2ccc(NS(=O)(=O)c3ccccc3)cc2C(=O)N([C@H](C)CO)C[C@@H]1C,-6,x,x,x,x,x,x
CCN(CC(=O)NCc1cccs1)C(=O)CCCOc1ccc(C(C)(C)C)cc1,1,2,34,x,31*,x,-3
CCC(=NCc1ccccc1)c1c(C(F)(F)F)[nH]n(-c2nc3ccccc3s2)c1=O,x,8,4,1,3,-3,x
Cc1cc(C(=O)CCl)c(C)n1CCc1ccc(F)cc1,-1,99,3,27,8,3,x
O=C1NCCCC2c3cc(O)c4ccccc4c3OC12N1CCCCC1 (stereo unspecified),x,-3,x,x,92*,x,16
Cc1cccc(C(O)c2ncc(-c3cccc(C(F)(F)F)c3)[nH]2)c1C (stereo unspecified),-2,x,-2,x,44*,x,-10
COc1ccccc1NS(=O)(=O)c1cc(N)ccc1N1CCCC1,2,1,4,x,-16,x,x
NC(=S)N=Nc1c(O)cc(O)c2[nH]c(=O)ccc12,x,x,-17,x,87*,x,90*
